{
  "source": "PubChem BioAssay (NCATS)",
  "note": "Inconclusive results are not listed. Entries that show only a call come without a potency. Active and inactive are the calls of the source. Calls follow the shape of the full dose curve.",
  "data": [
    {"target": "Nucleoprotein (Lymphocytic choriomeningitis virus (strain Armstrong)) (UniProt P09992)", "sequence (P09992 whole entry, looked up)": "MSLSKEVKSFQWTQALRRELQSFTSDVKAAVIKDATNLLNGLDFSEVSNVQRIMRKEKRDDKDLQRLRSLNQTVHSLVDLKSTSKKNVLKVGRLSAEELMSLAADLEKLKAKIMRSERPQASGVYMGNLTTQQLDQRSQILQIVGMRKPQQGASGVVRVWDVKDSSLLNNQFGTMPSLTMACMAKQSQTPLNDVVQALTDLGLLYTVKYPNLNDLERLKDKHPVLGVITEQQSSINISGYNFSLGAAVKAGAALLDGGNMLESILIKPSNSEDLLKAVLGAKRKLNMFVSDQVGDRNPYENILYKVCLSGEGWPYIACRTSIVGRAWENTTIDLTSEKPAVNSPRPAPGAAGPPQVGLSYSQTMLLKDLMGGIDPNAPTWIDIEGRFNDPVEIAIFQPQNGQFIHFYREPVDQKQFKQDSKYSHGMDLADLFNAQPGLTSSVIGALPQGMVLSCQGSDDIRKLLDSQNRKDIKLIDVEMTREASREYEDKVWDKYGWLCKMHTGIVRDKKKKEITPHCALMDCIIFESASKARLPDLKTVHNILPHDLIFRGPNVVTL", "experiment": "qHTS for Inhibitors of the Functional Ribonucleoprotein Complex (vRNP) of Lymphocytic Choriomeningitis Arenaviruses (LCMV): LCMV Primary Screen - GLuc reporter signal (AID 1347086); also: nearly all actives have a fitted effect of over 70% in size; also: potency is read from the fitted curve at half-maximal effect", "details": "LCMV minigenome vRNP cell assay, Gaussia luciferase reporter; series mostly up to 57.5 µM", "values": [
      {"compound": "COc1cc2c(=O)c(-c3ccc(O)cc3)coc2cc1OC1OC(CO)C(O)C(O)C1O", "note": "(stereo not given)", "Potency": "inactive"},
      {"compound": "CC1=C2C(=O)OC(c3ccoc3)C2(C)CCC1", "note": "(stereo not given)", "Potency": "inactive"},
      {"compound": "O=C(/C=C/c1ccc(O)c(O)c1)c1ccc(O)cc1O", "Potency": "inactive"},
      {"compound": "CCOC(=O)[C@H]1O[C@H]1C(=O)N[C@@H](CC(C)C)C(=O)NCCC(C)C", "Potency": "inactive"},
      {"compound": "C/C(=C/CCC(C)[C@H]1CC[C@@]2(C)C3=C(CC[C@]12C)[C@@]1(C)CCC(=O)C(C)(C)[C@@H]1CC3)C(=O)O", "note": "(stereo not given in full)", "Potency": "inactive"},
      {"compound": "C[C@]12CCC(=O)C=C1[C@@H]1CC1[C@H]1[C@H]3[C@@H]4C[C@H]4[C@@]4(CCC(=O)O4)[C@@]3(C)CC[C@H]12", "note": "(stereo not given in full)", "Potency": "inactive"},
      {"compound": "CCOC(=O)[C@H](CCc1ccccc1)N[C@@H](C)C(=O)N1CCCC1C(=O)O", "note": "(stereo not given in full)", "Potency": "inactive"},
      {"compound": "[3H]C([3H])([3H])C(O)(CCC[C@@H](C)C1CC[C@H]2/C(=C/C=C3/C[C@@H](O)CCC3=C)CCC[C@]12C)C([3H])([3H])[3H]", "note": "(stereo not given in full)", "Potency": "inactive"},
      {"compound": "CC1(C)C2CC1[C@@](C)(O)[C@H](O)C2", "note": "(stereo not given in full)", "Potency": "inactive"},
      {"compound": "C[C@@H]1CC[C@@]23COC(=O)C2=CCC[C@@H]3[C@@]1(C)CC/C(=C/CO)CO", "Potency": "inactive"},
      {"compound": "CC(C)CCCCCCCCCCCCC(=O)NCC(=O)NC1C(O)C(O)C(Nc2ncnc3nc[nH]c23)OC1C(O)CO", "note": "(stereo not given)", "Potency": "inactive"},
      {"compound": "CC(C)COC(=O)c1ccccc1", "Potency": "inactive"},
      {"compound": "COc1cc(=O)n(C)c2c(O)cccc12", "Potency": "inactive"},
      {"compound": "C=CC[C@]12C[C@@H](OC)C(=O)C=C1O[C@@H](c1ccc(OC)c(OC)c1)[C@H]2C", "Potency": "inactive"},
      {"compound": "CN(C)CCOc1ccc(-c2nc(-c3ccc4c(c3)CCC4=NO)c(-c3ccncc3)[nH]2)cc1", "Potency": "inactive"},
      {"compound": "C=C(C)[C@@H](O)COc1c2ccoc2cc2oc(=O)ccc12", "Potency": "inactive"},
      {"compound": "C/C=C\\C/C=C/CCCCCCCCOC(C)=O", "Potency": "inactive"},
      {"compound": "C[C@]12CCC(=O)C=C1CC[C@@H]1[C@H]2[C@@H](O)C[C@@]2(C)[C@H]1CC[C@]2(O)C(=O)CO", "Potency": "inactive"},
      {"compound": "COc1cc(C(C)=O)cc(OC)c1O", "Potency": "inactive"},
      {"compound": "Cc1nc(Nc2n[nH]c3c2CN(C(=O)N[C@H](CN(C)C)c2ccccc2)C3(C)C)c2sccc2n1", "Potency": "8.63 µM (active)"},
      {"compound": "OCCN1C[C@H](O)[C@@H](O)[C@H](O)[C@@H]1CO", "Potency": "inactive"},
      {"compound": "C[C@@H]1O[C@@H](O[C@H]2[C@H](O)[C@@H](O)[C@H](Oc3c(-c4ccc(O)c(O)c4)oc4cc(O)cc(O)c4c3=O)O[C@@H]2CO)[C@H](O)[C@H](O)[C@H]1O", "Potency": "inactive"},
      {"compound": "COc1cc(/C=C/c2ccc(O)cc2)cc(OC)c1", "Potency": "inactive"},
      {"compound": "CCCCOC(=O)C(C)OC(=O)CCC", "note": "(stereo not given)", "Potency": "inactive"},
      {"compound": "CCCSSCCC", "Potency": "inactive"},
      {"compound": "C/C(=C\\C(=O)O)CC(=O)O", "Potency": "inactive"},
      {"compound": "NC1(C(=O)N[C@@H](CCO)c2ccc(Cl)cc2)CCN(c2ncnc3[nH]ccc23)CC1", "Potency": "1.72 µM (active)"},
      {"compound": "CC(=O)Nc1ccccc1O", "Potency": "inactive"},
      {"compound": "O=C(Nc1ncc(SCCN2CCCC2)s1)[C@]1(c2ccc(S(=O)(=O)C3CC3)cc2)C[C@@H]1C1CCCCC1", "Potency": "inactive"},
      {"compound": "CC(C)=CCc1c(-c2ccc(O)cc2O)oc2cc3c(c(O)c2c1=O)C=CC(C)(C)O3", "Potency": "inactive"},
      {"compound": "CCCCCCC[C@@H](C/C=C/CCC(=O)N(C)C/C(=C/Cl)C/C(=C\\C(=O)N1CC(OC)=CC1=O)OC)OC", "Potency": "inactive"},
      {"compound": "C=C[C@@]1(C)CCC(/C(C)=C/C=C/C(C)(C)O)C[C@@H]1C(=C)C", "note": "(stereo not given in full)", "Potency": "inactive"},
      {"compound": "C[C@]12CCC3=C4CCC(=O)C=C4CC[C@@H]3[C@H]1CC[C@@]2(O)CC#N", "Potency": "inactive"},
      {"compound": "CCOC(=O)c1cccc(C(=O)OCC)n1", "Potency": "inactive"},
      {"compound": "CC12CCC(=O)C=C1C(O)CC1C2CCC2(C)C1CCC2(O)C(=O)CO", "note": "(stereo not given)", "Potency": "inactive"},
      {"compound": "Nc1nc2c(ncn2[C@@H]2O[C@H](COP(=O)(O)OP(=O)(O)O)[C@@H](O)[C@H]2O)c(=O)[nH]1", "Potency": "inactive"},
      {"compound": "C[C@H]1[C@H](C)CC[C@]2(C(=O)O)CC[C@]3(C)C(=CC[C@@H]4[C@@]5(C)C[C@@H](O)[C@H](O)C(C)(C)[C@@H]5CC[C@]43C)[C@H]12", "Potency": "inactive"},
      {"compound": "CC(=O)N1CCN(c2ccc(OCc3nn(C)c(C)c3-c3cccc4c(CCCOc5cc(C)c(Cl)c(C)c5)c(C(=O)O)n(Cc5cccnc5)c34)cc2)CC1", "Potency": "inactive"},
      {"compound": "C[C@]1(CC/C(=C/CO)CO)[C@H](CO)CC[C@@]23COC(=O)C2=CCC[C@@H]31", "Potency": "inactive"},
      {"compound": "Nc1nc(Nc2ccccc2)nc2c1ncn2[C@@H]1O[C@H](CO)[C@@H](O)[C@H]1O", "Potency": "inactive"}
    ]}
  ]
}
